PubChem BioAssay AID651548 (Broad Institute, 2012)
“And” between values parts separate entries of the source, which are not always exact repeats. Equal values may be shown once. In all, about 57,000 compounds went through this assay and about 200 (0.35%) were called active.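 Rule for the calls: active = mean inhibition of replicates at least 50% and every single replicate also reaching 50%; inconclusive = mean inhibition at least 50% but some replicate falls below 50%; inactive = mean inhibition under 50%.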 What follows is part of a selection rich in actives, with near analogues and random picks from the rest.

What follows are molecules tested against Histone-lysine N-methyltransferase EZH2 (Homo sapiens) (UniProt Q15910) (assay: inhibition of PRC2 H3K27 methylation – biochemical, DELFIA time-resolved fluorescence, single point, primary screen (AID 651548;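 note: dimethyl H3K27 on biotinylated H3 21-44 peptide detected by antibody; plate controls were median neutral control wells for no effect and median positive control wells for full effect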)). Settings: DELFIA TRF, 1 h, at 12.5 µM, stronger effect = higher value.
Sequence of Histone-lysine N-methyltransferase EZH2 (Homo sapiens) (Q15910 whole entry, looked up): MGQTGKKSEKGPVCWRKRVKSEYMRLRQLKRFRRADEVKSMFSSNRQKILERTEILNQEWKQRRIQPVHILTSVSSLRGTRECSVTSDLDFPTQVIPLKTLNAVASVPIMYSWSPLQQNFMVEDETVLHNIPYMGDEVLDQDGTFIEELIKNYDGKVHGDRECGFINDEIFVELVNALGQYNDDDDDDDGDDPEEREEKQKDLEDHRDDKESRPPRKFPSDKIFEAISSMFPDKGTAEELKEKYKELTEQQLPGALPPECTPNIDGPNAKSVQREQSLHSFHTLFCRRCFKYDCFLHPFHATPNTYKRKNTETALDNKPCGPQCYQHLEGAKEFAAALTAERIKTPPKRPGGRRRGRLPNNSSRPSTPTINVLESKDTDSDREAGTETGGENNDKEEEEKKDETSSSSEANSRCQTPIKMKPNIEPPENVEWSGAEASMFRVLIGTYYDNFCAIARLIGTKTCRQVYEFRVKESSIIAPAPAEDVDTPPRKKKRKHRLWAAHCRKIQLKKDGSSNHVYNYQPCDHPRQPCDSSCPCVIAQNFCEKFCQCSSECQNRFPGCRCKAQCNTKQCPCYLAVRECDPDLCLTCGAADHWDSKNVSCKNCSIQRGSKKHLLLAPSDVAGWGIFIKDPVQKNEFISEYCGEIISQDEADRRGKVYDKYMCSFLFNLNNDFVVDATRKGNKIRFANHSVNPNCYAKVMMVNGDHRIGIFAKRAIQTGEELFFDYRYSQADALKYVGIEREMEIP

Row | SMILES | inhibition
1 | CO[C@@H]1CN(C)C(=O)c2cc(NC(=O)C3CCC3)ccc2OC[C@H](C)N(C(=O)CN(C)C)C[C@@H]1C | -0.841% (inactive)
2 | C[C@@H](NC(=O)C[C@H]1C[C@@H]2c3cc(NC(=O)c4ccc5c(c4)OCO5)ccc3O[C@@H]2[C@@H](CO)O1)c1ccccc1 | -6.67% (inactive)
3 | CCCN1C[C@H](C)[C@@H](OC)CN(C)C(=O)c2ccc(NC(=O)C3CCOCC3)cc2OC[C@H]1C | 7.14% (inactive)
4 | CCC(=O)N1C[C@@H](C)[C@@H](OC)CN(C)C(=O)c2ccc(NC(=O)c3ccccc3)cc2OC[C@H]1C | 2.93% (inactive)
5 | O=C(N[C@H]1CC[C@@H](CCNC(=O)C2CCC2)O[C@@H]1CO)c1ccncc1 | -3.82% (inactive)
6 | CO[C@@H](CN(C)C(=O)c1ccc2c(c1)OCO2)[C@@H](C)CN([C@H](C)CO)S(=O)(=O)c1ccccc1 | -0.585% (inactive)
7 | CO[C@@H]1CN(C)C(=O)c2cc(NC(=O)Nc3ccc4c(c3)OCO4)ccc2OC[C@@H](C)NC[C@@H]1C | 3.91% (inactive)
8 | O=C(C[C@H]1CC[C@H](NC(=O)Nc2ccccc2F)[C@@H](CO)O1)NCc1ccccc1 | 4.86% (inactive)
9 | CN(C)CC(=O)N[C@@H]1CC[C@H](CCn2cc(C3CCCC3)nn2)O[C@H]1CO | -5.37% (inactive)
10 | COc1ccccc1-c1cn(CC[C@H]2CC[C@@H](NC(=O)Cc3ccccn3)[C@@H](CO)O2)nn1 | 9.32% (inactive)
11 | CO[C@H]1CN(C)C(=O)c2ccc(NC(=O)c3cnccn3)cc2OC[C@@H](C)N(C(C)=O)C[C@H]1C | 7.05% (inactive)
12 | C[C@@H]1CN([C@H](C)CO)S(=O)(=O)c2ccc(C#Cc3ccccc3F)cc2O[C@@H]1CN(C)C(=O)c1ccc2c(c1)OCO2 | -7.72% (inactive)
13 | C[C@@H]1CN([C@H](C)CO)C(=O)c2cc(NC(=O)CCCN(C)C)ccc2O[C@@H](C)CCCCO[C@H]1CN(C)CC1CCCCC1 | -6.09% (inactive)
14 | O=C(NCC[C@H]1CC[C@@H](NC(=O)c2ccncc2)[C@@H](CO)O1)Nc1ccc(Cl)cc1 | 1.17% (inactive)
15 | O=C(N[C@H]1CC[C@H](CCNS(=O)(=O)c2ccc(F)cc2)O[C@H]1CO)C1CCCC1 | -3.3% (inactive)
16 | CO[C@H]1CN(C)C(=O)c2cc(NC(=O)C3CCCC3)ccc2OC[C@@H](C)N(C(=O)CC2CC2)C[C@@H]1C | 4.88% (inactive)
17 | C[C@H](NC(=O)C[C@@H]1C[C@@H]2c3cc(NC(=O)Nc4ccc(C(F)(F)F)cc4)ccc3O[C@@H]2[C@H](CO)O1)c1ccccc1 | -10.9% (inactive)
18 | O=C(C[C@@H]1CC[C@@H](NC(=O)c2ccc3c(c2)OCO3)[C@H](CO)O1)NCc1ccc(Cl)cc1 | 11.8% (inactive)
19 | COCC#Cc1cnc2c(c1)C(=O)N([C@H](C)CO)C[C@H](C)[C@H](CN(C)C(=O)Nc1cc(F)ccc1F)O2 | 0.676% (inactive)
20 | CC(C)C#Cc1ccc2c(c1)O[C@H](CN(C)CC1CCOCC1)[C@@H](C)CN([C@H](C)CO)S2(=O)=O | 0.383% (inactive)
21 | O=C(C[C@@H]1C[C@@H]2c3cc(NS(=O)(=O)c4ccc(F)cc4)ccc3O[C@@H]2[C@H](CO)O1)NCc1cc(F)ccc1F | 17% (inactive)
22 | COCC(=O)Nc1ccc2c(c1)C(=O)N(C)C[C@H](OC)[C@@H](C)CN(CC1CC1)[C@@H](C)CO2 | 9.52% (inactive)

Row | SMILES | inhibition
23 | C[C@H](CO)N1C[C@H](C)[C@@H](CN(C)C(=O)c2ccccc2)OCCCC[C@H](C)Oc2ccc(NC(=O)c3ccccc3)cc2C1=O | -18.6% (inactive)
24 | CCCNC(=O)Nc1ccc2c(c1)C(=O)N(C)C[C@@H](OC)[C@H](C)CN(C(=O)C1CCCCC1)[C@H](C)CO2 | 4.24% (inactive)
25 | CO[C@@H]1CN(C)C(=O)c2ccc(NC(=O)Nc3c(C)noc3C)cc2OC[C@@H](C)N(C(=O)Nc2cccc(Cl)c2)C[C@H]1C | -3.56% (inactive)
26 | C[C@H]1CN([C@@H](C)CO)S(=O)(=O)c2ccc(-c3cccnc3)cc2O[C@H]1CN(C)C(=O)C1CCCCC1 | 0.754% (inactive)
27 | O=S(=O)(NCC[C@H]1CC[C@@H](NS(=O)(=O)c2ccccc2Cl)[C@@H](CO)O1)c1ccc(Cl)cc1 | -8.5% (inactive)
28 | O=C(C[C@H]1C[C@H]2c3cc(NC(=O)Nc4ccccc4)ccc3O[C@H]2[C@H](CO)O1)NC1CCCC1 | 2.44% (inactive)
29 | CN(C)CCCSc1ccccc1NC(=O)/C=C/c1ccccc1 | 7.12% (inactive) and -8.56% (inactive)
30 | CCCCc1nn(-c2ccccc2C(F)(F)F)c(=O)n1Cc1ccc(-c2ccccc2S(=O)(=O)NC(=O)c2sccc2C)cc1 | 62% (active)
31 | CCC(=O)Nc1ccc2c(c1)C(=O)N(C)C[C@H](OC)[C@@H](C)CN(Cc1cccnc1)[C@H](C)CO2 | 2.36% (inactive)
32 | CCC(=O)N1C[C@@H](C)[C@H](OC)CN(C)C(=O)c2ccc(NC(=O)COC)cc2OC[C@@H]1C | 2.05% (inactive)
33 | O=C(C[C@@H]1CC[C@@H](NC(=O)C2CC2)[C@H](CO)O1)NCc1ccncc1 | 9.6% (inactive)
34 | COCC#Cc1ccc2c(c1)O[C@H](CN(C)C(=O)CN(C)C)[C@@H](C)CN([C@H](C)CO)S2(=O)=O | -3.07% (inactive)
35 | CCCNC(=O)Nc1ccc2c(c1)OC[C@@H](C)N(CCC)C[C@H](C)[C@@H](OC)CN(C)C2=O | 0.898% (inactive)
36 | COc1cccc(C(=O)Nc2ccc3c(c2)OC[C@H](C)N(C(C)=O)C[C@@H](C)[C@@H](OC)CN(C)C3=O)c1 | 6.08% (inactive)
37 | CO[C@@H]1CN(C)C(=O)c2cc(NC(=O)NC3CCCCC3)ccc2OC[C@@H](C)N(C(C)=O)C[C@H]1C | 0.307% (inactive)
38 | O=C(C[C@H]1C[C@@H]2c3cc(NC(=O)C4CCC4)ccc3O[C@@H]2[C@@H](CO)O1)NCCN1CCCCC1 | 1.25% (inactive)
39 | CN(C)CCCNC(=O)C[C@H]1C=C[C@@H](NC(=O)Cc2cccnc2)[C@H](CO)O1 | 13.4% (inactive)
40 | COCCNC(=O)C[C@H]1CC[C@H](NS(=O)(=O)c2ccc(C)cc2)[C@@H](CO)O1 | -9.8% (inactive)
41 | COCC(=O)Nc1ccc2c(c1)[C@@H]1C[C@H](CC(=O)NCc3cc(F)ccc3F)O[C@@H](CO)[C@@H]1O2 | -6.69% (inactive)
42 | O=C(C[C@@H]1C[C@@H]2c3cc(NC(=O)Nc4ccccc4F)ccc3O[C@@H]2[C@@H](CO)O1)NCCc1ccccc1 | -11.7% (inactive)
43 | C[C@H]1CN([C@@H](C)CO)C(=O)c2cc(Br)cnc2O[C@@H]1CN(C)S(=O)(=O)c1ccc(F)cc1 | 30.8% (inactive)
44 | CN(C)C(=O)C[C@H]1CC[C@H](NC(=O)NC2CCCC2)[C@@H](CO)O1 | 6.6% (inactive)

Row | SMILES | inhibition
45 | CCCNC(=O)C[C@H]1C[C@@H]2c3cc(NC(=O)NC4CCCC4)ccc3O[C@@H]2[C@@H](CO)O1 | 5.85% (inactive)
46 | O=C(N[C@@H]1CC[C@@H](CC(=O)N2CCc3ccccc3C2)O[C@@H]1CO)C1CCOCC1 | -3.58% (inactive)
47 | C[C@@H]1CN([C@@H](C)CO)C(=O)c2cc(C3=CCCC3)cnc2O[C@H]1CN(C)C(=O)c1ccccn1 | -1.13% (inactive)
48 | COc1ccccc1NC(=O)N[C@H]1CC[C@H](CCNS(=O)(=O)c2ccc(Cl)cc2)O[C@H]1CO | 47.2% (inactive)
49 | CCC(=O)Nc1ccc2c(c1)C(=O)N(C)C[C@H](OC)[C@@H](C)CN(C(=O)c1cnccn1)[C@@H](C)CO2 | 11.1% (inactive)
50 | CO[C@@H]1CN(C)C(=O)c2cc(NC(=O)c3ccccc3F)ccc2OC[C@H](C)N(C(C)=O)C[C@@H]1C | -5.74% (inactive)
51 | CO[C@H]1CN(C)C(=O)c2ccc(NS(C)(=O)=O)cc2OC[C@@H](C)N(Cc2ccccc2)C[C@H]1C | 27.6% (inactive)
52 | OC[C@@]1(O)CO[C@H](OC[C@H]2O[C@@H](OC(CCCCc3ccc(O)cc3)CCc3ccc(O)cc3)[C@H](O[C@H]3OC[C@](O)(CO)[C@H]3O)[C@@H](O)[C@@H]2O)[C@@H]1O (stereo partly drawn) | 99% (active)
53 | CO[C@@H]1CN(C)C(=O)c2ccc(NC(=O)Nc3c(C)noc3C)cc2OC[C@@H](C)NC[C@H]1C | 0.549% (inactive)
54 | C[C@@H]1CN([C@@H](C)CO)S(=O)(=O)c2ccc(-c3ccc(F)cc3)cc2O[C@H]1CN(C)C(=O)c1ccccc1F | -11% (inactive)
55 | COc1cccc(-c2cnc3c(c2)C(=O)N([C@H](C)CO)C[C@@H](C)[C@H](CN(C)Cc2ccc(F)cc2)O3)c1 | 10% (inactive)
56 | O=C(C[C@@H]1CC[C@@H](NC(=O)c2ccc3c(c2)OCO3)[C@H](CO)O1)NCc1ccc(F)cc1 | -0.86% (inactive)
57 | CCC(=O)Nc1ccc2c(c1)OC[C@@H](C)N(Cc1cncnc1)C[C@H](C)[C@@H](OC)CN(C)C2=O | -1.64% (inactive)
58 | CN1CCN(C(=O)c2cc3c(c(-c4cccc(-c5ccc(C(=O)N(C)C)cc5)c4)n2)[C@@H](CCO)N([S@](=O)C(C)(C)C)C3)CC1 | -12.8% (inactive)
59 | CO[C@@H]1CN(C)C(=O)c2cc(NC(=O)c3ccno3)ccc2OC[C@@H](C)N(S(C)(=O)=O)C[C@@H]1C | 4.22% (inactive)
60 | O=C(C[C@H]1C[C@@H]2c3cc(NS(=O)(=O)c4ccc(F)cc4)ccc3O[C@@H]2[C@H](CO)O1)NCc1cccc(F)c1 | -5.18% (inactive)
61 | C[C@@H]1CCCCO[C@H](CN(C)C)[C@H](C)CN([C@@H](C)CO)C(=O)c2cc(NS(=O)(=O)c3ccccc3)ccc2O1 | -7.21% (inactive)
62 | CC(C)NC(=O)N(C)C[C@@H]1Oc2cc(C#C[C@H](C)O)ccc2S(=O)(=O)N([C@@H](C)CO)C[C@H]1C | 8.88% (inactive)
63 | COCC(=O)N(C)C[C@@H]1Oc2ncc(C#C[C@H](C)O)cc2C(=O)N([C@@H](C)CO)C[C@@H]1C | -0.468% (inactive)
64 | C[C@@H]1CN([C@H](C)CO)S(=O)(=O)c2ccc(-c3ccccc3)cc2O[C@@H]1CN(C)C(=O)C1CC1 | 7.84% (inactive)
